Here are results for 18 molecules from PubChem BioAssay (NCI).

Some test systems named below: NCI-H23 lung; NCI-H226 lung; NCI-H322M lung; HOP-62 NSCLC; NCI-H460 lung; NCI-H522 lung; 786-0 renal; COLO 205 colon; DU-145 prostate; A549/ATCC NSCLC.
Holding throughout (assay): NCI-60 one-dose screen, 48 h (100 = growth as untreated, 0 = no growth, -100 = all killed)
Holding throughout (conditions): 10 µM unless noted

Molecules are shown by their SMILES. This is part of a sample that, as a whole, favours compounds with a hit. Of some 83,000 tested, about 20% had one in any assay.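 Growth was measured after 48 h exposure to one concentration of compound in 96-well plates. Values under 10 count as active.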 Unmarked numbers belong to inactive results. Active and inactive are the calls of the source.

In the case of `O=c1[nH]c(=O)n(C2CC(O)C(CO)O2)cc1C(F)(F)F` (stereo not drawn), the growth is -5.01% (active) with NCI-H23 lung; 57% with NCI-H226 lung; 76% with NCI-H322M lung; 33.1% in the experiment on HOP-62 NSCLC; 19.2% with NCI-H460 lung; -12% (active) with NCI-H522 lung. Also, the values for the growth in the experiment with 786-0 renal, with COLO 205 colon and with DU-145 prostate were 12.7%, 69.2% and 6.03% (active), respectively.
`C/C(=C\CCc1ccsc1)CC/C=C(\C)CCCN1CCC(CO)CC1`: the growth in the experiment on NCI-H23 lung was 61.4%; in the experiment on NCI-H226 lung, 63.4%; with NCI-H322M lung it was 76.2%; in the experiment on HOP-62 NSCLC, 62.1%; with NCI-H460 lung, -46.3% (active); in the experiment with A549/ATCC NSCLC, 36.6%. The values for the growth with 786-0 renal, in the experiment on COLO 205 colon and with DU-145 prostate were 5.43% (active), -54.9% (active) and 64.5%, respectively.
Regarding `O=C1/C(=C/c2ccc([N+](=O)[O-])o2)Oc2ccc(Cl)cc21`, the growth was 21.3% in the experiment on NCI-H23 lung; -7.54% (active) with NCI-H226 lung; 79% with NCI-H322M lung; 74.5% in the experiment on HOP-62 NSCLC; 75.4% in the experiment with NCI-H460 lung; 92.4% with A549/ATCC NSCLC. Besides, the growth is -53.7% (active) in the experiment with 786-0 renal, -57.8% (active) with COLO 205 colon and 35.7% in the experiment on DU-145 prostate.
As for `COc1ccc(/C=N/NC(=O)c2ccc(S(C)(=O)=O)cc2)cc1OC`, the growth with NCI-H23 lung is 102%; with NCI-H226 lung, 93.5%; with NCI-H322M lung it was 92.1%; in the experiment with HOP-62 NSCLC it was 97.2%; in the experiment on NCI-H460 lung, 109%; with NCI-H522 lung it was 84.4%. Besides, the values for the growth in the experiment on 786-0 renal, with COLO 205 colon and with DU-145 prostate were 99.5%, 107% and 99.8%, respectively.
As for `O=C(NN(C(=O)c1ccccc1)c1cccs1)c1ccccc1`, the growth in the experiment with NCI-H23 lung was 103%; with NCI-H226 lung it was 99.8%; in the experiment with NCI-H322M lung it was 94%; in the experiment with HOP-62 NSCLC, 97%; in the experiment on NCI-H460 lung it was 116%; with NCI-H522 lung it was 91.3%. In addition, the figures for the growth with 786-0 renal and in the experiment on DU-145 prostate were 100% and 123%, respectively.
Take `CCCCC1Nc2nc(SC)n(C)c(=O)c2CN(Cc2ccccc2)C1=O` (stereo not drawn): the growth in the experiment with NCI-H23 lung was 98.4%; in the experiment with NCI-H226 lung it was 84.9%; with NCI-H322M lung it was 90.6%; with HOP-62 NSCLC, 97.9%; in the experiment on NCI-H460 lung, 104%; in the experiment with A549/ATCC NSCLC it was 94.5%. Further, the growth was 78.4% with 786-0 renal, 112% in the experiment on COLO 205 colon and 112% in the experiment on DU-145 prostate.
For `O=[N+]([O-])c1ccc2c(c1)S(=O)c1cc([N+](=O)[O-])ccc1N2`, the growth in the experiment with NCI-H23 lung is 103%; in the experiment on NCI-H226 lung, 91.9%; with NCI-H322M lung it was 117%; with HOP-62 NSCLC it was 67.3%; in the experiment with NCI-H460 lung, 96.4%; with NCI-H522 lung, 97%. Also, the figures for the growth with 786-0 renal and in the experiment on DU-145 prostate were 108% and 116%, respectively.
For the molecule `CCCCCCCC/C=C/CCCCCCCC1=NC(C)(C)CN1CC(C)O` (stereo not drawn), the growth was 67% with NCI-H23 lung; 89.6% in the experiment with NCI-H226 lung; 53.9% in the experiment with NCI-H322M lung; 36.5% in the experiment with HOP-62 NSCLC; -34.9% (active) in the experiment on NCI-H460 lung; 27.9% with A549/ATCC NSCLC. In addition, the growth in the experiment on 786-0 renal was 59%; in the experiment with COLO 205 colon it was -91.3% (active); in the experiment with DU-145 prostate, 69.2%.
As to `NC(=O)SCC(=O)Nc1ccccc1-c1ccccc1`, the growth with NCI-H23 lung was 97.2%; in the experiment with NCI-H226 lung, 117%; in the experiment on NCI-H322M lung, 106%; with HOP-62 NSCLC it was 116%; with NCI-H460 lung it was 116%; in the experiment on A549/ATCC NSCLC, 91.7%. Besides, the values for the growth in the experiment on 786-0 renal and with COLO 205 colon were 95.5% and 95.3%, respectively.
As to `O=NC1CC=CCC1c1ccccc1` (stereo not drawn), the growth in the experiment on NCI-H23 lung is 106%; in the experiment with NCI-H226 lung it was 105%; in the experiment on NCI-H322M lung, 118%; with HOP-62 NSCLC, 98.7%; with NCI-H460 lung, 112%; with NCI-H522 lung it was 109%. For the same molecule, the figures for the growth with 786-0 renal, in the experiment with COLO 205 colon and in the experiment with DU-145 prostate were 106%, 117% and 124%, respectively.
Consider `C[n+]1ccc(Nc2ccc(NC(=O)c3ccc(Nc4cc[n+](C)c5ccc(N)cc45)cc3)cc2)cc1`, for which the growth in the experiment on NCI-H23 lung was 104%; in the experiment with NCI-H226 lung it was 82.6%; in the experiment on NCI-H322M lung, 146%; with HOP-62 NSCLC it was 102%; in the experiment with NCI-H460 lung it was 82.6%; with NCI-H522 lung it was 109%. Moreover, the results for the growth in the experiment on 786-0 renal, in the experiment on COLO 205 colon and with DU-145 prostate were 97%, 92.8% and 119%, respectively.
Consider `O=[N+]([O-])c1ccc(Oc2cccc(C(F)(F)F)c2)c([N+](=O)[O-])c1`, for which the growth with NCI-H23 lung is 27.7%; in the experiment on NCI-H226 lung, 47.6%; in the experiment on NCI-H322M lung, 90.3%; in the experiment with HOP-62 NSCLC, 101%; in the experiment on NCI-H460 lung, 95.6%; in the experiment with A549/ATCC NSCLC it was 97.2%. For the same molecule, the growth in the experiment on 786-0 renal was 47.5%; in the experiment with COLO 205 colon, 2.36% (active); in the experiment on DU-145 prostate it was 95.2%.
In the case of `Nc1nc2ncc(CCNc3ccc(C(=O)NC(CCC(=O)O)C(=O)O)cc3)nc2c(=O)[nH]1` (stereo not drawn), the growth with NCI-H23 lung was 43.3%; in the experiment on NCI-H226 lung it was 102%; in the experiment on NCI-H322M lung, 122%; in the experiment on HOP-62 NSCLC, 90.6%; in the experiment on NCI-H460 lung it was 108%; with NCI-H522 lung, 28%. In addition, the growth with 786-0 renal was 93.1%; in the experiment with COLO 205 colon it was 118%; in the experiment with DU-145 prostate it was 109%.
For the molecule `OCCOc1c(Cl)cc(Cl)cc1Cl`, the growth in the experiment with NCI-H23 lung was 101%; in the experiment on NCI-H226 lung it was 111%; in the experiment on NCI-H322M lung, 114%; with HOP-62 NSCLC, 108%; in the experiment with NCI-H460 lung, 108%; with A549/ATCC NSCLC, 93.9%. The growth in the experiment with 786-0 renal is 104%; in the experiment with COLO 205 colon it was 114%; in the experiment on DU-145 prostate it was 115%.
Turning to `O=C(Cc1ccccn1)C(F)(F)C(F)(F)C(F)(F)F`, the growth in the experiment on NCI-H23 lung is 104%; in the experiment on NCI-H226 lung, 102%; in the experiment on NCI-H322M lung it was 116%; with HOP-62 NSCLC, 97.5%; in the experiment on NCI-H460 lung it was 111%; with NCI-H522 lung it was 111%. For the same molecule, the growth with 786-0 renal was 104%; with DU-145 prostate it was 112%.
As to `COc1ccc(COC(C)=O)cc1`, the growth in the experiment with NCI-H23 lung was 113%; in the experiment on NCI-H226 lung, 104%; in the experiment on NCI-H322M lung, 112%; with HOP-62 NSCLC it was 101%; with NCI-H460 lung it was 111%; in the experiment on A549/ATCC NSCLC, 100%. Moreover, the growth in the experiment on 786-0 renal is 99.4%; with COLO 205 colon, 127%; in the experiment on DU-145 prostate, 110%.
For `CC(=O)NCCSC(=O)C(=O)SCCNC(C)=O`, the growth in the experiment with NCI-H23 lung is 109%; with NCI-H226 lung, 103%; in the experiment with NCI-H322M lung it was 144%; in the experiment on HOP-62 NSCLC, 107%; in the experiment on NCI-H460 lung, 114%; with NCI-H522 lung it was 125%. The results for the growth in the experiment on 786-0 renal, in the experiment with COLO 205 colon and in the experiment with DU-145 prostate were 95.5%, 122% and 116%, respectively.
Take `CCC(c1ccccc1)c1noc(CCN(CC)CC)n1` (stereo not drawn): the growth in the experiment on NCI-H23 lung was 99.5%; in the experiment on NCI-H226 lung it was 90.7%; with NCI-H322M lung, 109%; in the experiment with HOP-62 NSCLC, 97.4%; in the experiment on NCI-H460 lung, 103%; in the experiment on NCI-H522 lung, -8.89% (active). Also, the growth in the experiment on 786-0 renal is 108%; in the experiment with COLO 205 colon, 114%; with DU-145 prostate, 100%.
